The values below come from PubChem BioAssay.

Molecules are shown by their SMILES. Results filed as inconclusive are left out. Activity calls are given as the source filed them.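 How the source made its calls, unless noted: active means percent response above a set limit, the screen-wide mean plus 3 SD (cut at about 130% in these data); inactive means the rest.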

The term inhibition denotes the relative decrease from the control value, in per cent.

Assay [1] can be described thus: rapamycin-like changes in RPL19A-GFP expression – cell-based, S. cerevisiae, multiplex flow cytometry, primary screen (AID 1862; in the data active means percent of DMSO control GFP below about 86%;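 further: lower values mimic rapamycin by blocking the RPL19A rise seen in DMSO cells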). The conditions noted are these: S. cerevisiae RPL19A-GFP strain, flow cytometry fluorescence, 3 h; at 10 µM; stronger effect = lower value.
The nature of assay [2]: TOR pathway RTG branch CIT2 reporter changes – S. cerevisiae, GFP fusion, multiplex flow cytometry, primary screen (AID 1870).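 Further: barcoded CIT2-GFP strain pooled with four other GFP strains with rapamycin as positive control; median GFP fluorescence per well over plate mean of DMSO wells so 100% = DMSO.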 The note with it: S. cerevisiae CIT2-GFP expression, 3 h, at 10 µM, stronger effect = higher value. In general terms: A flow cytometer gives signals particle by particle.
Assay [3] in a line: TOR pathway LAP4-GFP level changes – S. cerevisiae, multiplex flow cytometry, primary screen (AID 1873;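 active means GFP signal, as percent of the solvent control, above the screen mean plus 3 SD, about 149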). The conditions noted are these: S. cerevisiae LAP4-GFP expression, 3 h, at 10 µM, stronger effect = higher value.
A short description of assay [4]: yeast AGP1-GFP level changes, GLN3 branch – cell-based, multiplex flow cytometry, S. cerevisiae, primary screen (AID 1887;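 active means GFP signal above the screen-wide mean plus 3 SD, that is over about 124.5% of the solvent control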;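 further: AGP1-GFP fusion strain of S. cerevisiae within a five-strain barcoded multiplex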). The conditions noted are these: 3 h, at 10 µM, stronger effect = higher value.
A short description of assay [5]: reduced mouse 2C T cell binding to pMHC/ICAM-1 vesicles – MLPCN validation set, flow cytometry, LFA-1/ICAM-1 modulator project, pilot screen (AID 2523;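 active means response below a set limit, under 55% cells CD8-positive and vesicle-bound, and CD8 cells' 90th-percentile brightness under 279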;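 on vesicle binding response: mean PE anti-B7-1 fluorescence of CD8+ cells relative to row control; 100% = QL9-loaded vesicles with DMSO vehicle in the same plate row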). The conditions noted are these: 2C mouse CD8+ T cells, at 7 µM, stronger effect = lower value; double positive events: measured here: CD8+/vesicle+ event percentage.
The target in assay [6] is Integrin beta-1 (Homo sapiens) + Integrin alpha-4 (Homo sapiens) (UniProt P13612+P05556). The experiment in a line: alpha4beta1 integrin LIBS antibody binding reduction – U937 cells, HUTS-21 mAb, flow cytometry, validation set, VLA-4 allosteric modulator project, pilot screen (AID 2674;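 active means inhibition above 50%, about 3 SD of the validation set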;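 further: antibody binding induced by the VLA-4 ligand LDV present at three times its Kd; 0% = LDV ligand with antibody and no compound and 100% = antibody without LDV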). The note with it: HUTS-21 LIBS mAb binding, at 6.7 µM, stronger effect = higher value, binding induced by LDV ligand.
Integrin beta-1 (Homo sapiens) + Integrin alpha-4 (Homo sapiens), sequence (P05556 whole entry, looked up): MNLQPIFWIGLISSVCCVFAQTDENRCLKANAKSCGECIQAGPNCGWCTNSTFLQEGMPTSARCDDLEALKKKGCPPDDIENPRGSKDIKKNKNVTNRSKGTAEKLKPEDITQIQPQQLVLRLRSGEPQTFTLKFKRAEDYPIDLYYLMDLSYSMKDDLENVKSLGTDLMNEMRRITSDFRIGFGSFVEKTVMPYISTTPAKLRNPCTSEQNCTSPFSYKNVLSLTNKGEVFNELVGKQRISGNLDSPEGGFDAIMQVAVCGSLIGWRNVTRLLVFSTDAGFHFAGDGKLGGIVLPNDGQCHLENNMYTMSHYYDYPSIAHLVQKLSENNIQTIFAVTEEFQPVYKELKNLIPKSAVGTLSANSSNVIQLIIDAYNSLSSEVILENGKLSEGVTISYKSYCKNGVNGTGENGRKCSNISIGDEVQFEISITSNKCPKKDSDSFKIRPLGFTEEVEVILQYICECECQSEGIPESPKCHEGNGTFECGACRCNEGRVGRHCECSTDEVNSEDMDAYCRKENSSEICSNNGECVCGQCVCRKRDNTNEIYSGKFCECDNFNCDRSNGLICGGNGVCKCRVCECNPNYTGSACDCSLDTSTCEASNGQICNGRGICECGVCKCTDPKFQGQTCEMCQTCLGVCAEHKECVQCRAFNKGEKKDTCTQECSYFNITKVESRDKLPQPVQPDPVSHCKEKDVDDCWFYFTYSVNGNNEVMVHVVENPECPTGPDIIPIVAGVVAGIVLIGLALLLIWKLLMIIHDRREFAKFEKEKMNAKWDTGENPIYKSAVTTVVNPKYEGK
Integrin beta-1 (Homo sapiens) + Integrin alpha-4 (Homo sapiens), sequence (P13612 whole entry, looked up): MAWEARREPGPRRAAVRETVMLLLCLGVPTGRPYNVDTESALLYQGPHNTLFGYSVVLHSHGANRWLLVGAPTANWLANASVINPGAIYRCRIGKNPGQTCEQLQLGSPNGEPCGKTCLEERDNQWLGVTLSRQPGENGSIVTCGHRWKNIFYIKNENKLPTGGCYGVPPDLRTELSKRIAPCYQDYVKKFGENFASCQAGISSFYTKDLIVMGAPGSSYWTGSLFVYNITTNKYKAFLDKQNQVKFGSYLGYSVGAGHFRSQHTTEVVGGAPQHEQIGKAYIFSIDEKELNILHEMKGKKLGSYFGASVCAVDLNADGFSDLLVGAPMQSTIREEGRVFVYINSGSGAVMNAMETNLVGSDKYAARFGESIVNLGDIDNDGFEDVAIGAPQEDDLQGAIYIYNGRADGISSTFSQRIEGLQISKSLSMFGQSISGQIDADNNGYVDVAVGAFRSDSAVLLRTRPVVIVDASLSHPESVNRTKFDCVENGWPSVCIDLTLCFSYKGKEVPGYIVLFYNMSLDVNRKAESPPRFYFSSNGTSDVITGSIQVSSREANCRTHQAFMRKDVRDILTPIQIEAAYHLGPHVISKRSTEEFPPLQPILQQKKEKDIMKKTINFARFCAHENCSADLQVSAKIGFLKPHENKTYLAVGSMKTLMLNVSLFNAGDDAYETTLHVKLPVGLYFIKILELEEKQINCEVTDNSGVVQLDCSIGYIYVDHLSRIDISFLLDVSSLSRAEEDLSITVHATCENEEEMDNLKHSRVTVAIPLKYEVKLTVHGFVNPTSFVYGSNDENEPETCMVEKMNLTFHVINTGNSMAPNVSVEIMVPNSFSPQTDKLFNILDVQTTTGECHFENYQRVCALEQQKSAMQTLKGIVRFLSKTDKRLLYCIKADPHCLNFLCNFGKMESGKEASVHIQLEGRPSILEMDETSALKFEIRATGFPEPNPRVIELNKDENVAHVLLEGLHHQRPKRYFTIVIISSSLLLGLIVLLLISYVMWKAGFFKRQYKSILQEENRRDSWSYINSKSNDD

Assay [7] in a line: calorie-restriction mimetic ROS inhibitors, yeast – validation compound set, pilot screen (AID 2706;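 active means superoxide response below 65% of plate, a cut near 3 SD across the whole screen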;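 further: yeast exposed to compound for one week at 30 degrees C before staining; 100% = mean of all compound wells on the same plate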). The note with it: S. cerevisiae aging, superoxide DHE fluorescence; at 10 µM, stronger effect = lower value.
Assay [8] concerns the target Beta-adrenergic receptor kinase 1 (Homo sapiens) (UniProt P25098). The assay is described as follows: GRK2 binders displacing RNA aptamer, biochemical, validation, human GRK2, bead flow cytometry (AID 488806;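 active means aptamer binding inhibition above 30%, about 3 SD of noise from non-fluorescent compounds; inactive means inhibition at or below 30%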). The conditions noted are these: bead-bound GRK2, FAM-aptamer displacement, at 10 µM, stronger effect = higher value.
Assay [9] has as its target Beta-2 adrenergic receptor (Homo sapiens) (UniProt P07550). The assay is described as follows: agonist-induced loss of surface beta2AR – cell-based, FAP fluorogen, flow cytometry, validation set, pilot screen (AID 504459;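 active means percent response above 42, roughly 3 SD of non-fluorescent test compounds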;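 further: agonist-driven loss of surface beta2AR via internalization measured by FAP dye flow cytometry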). The note with it: Am2.2-beta2AR cells, at 10 µM, stronger effect = higher value.
Assay [10] has as its target AP-2 complex subunit beta (Homo sapiens) (UniProt P63010). The experiment in a line: beta-arrestin/AP2 interaction blockers – biochemical, validation set, GST-AP2 beads, flow cytometry, pilot screen (AID 504541;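 active means inhibition above 54%, about 3 SD of non-fluorescent compounds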;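 further: AP2 carries R879A mutation and is captured from E. coli lysate; bead-bound FITC arrestin peptide fluorescence measuring arrestin peptide binding to AP2; 0% = DMSO wells and 100% = excess unlabeled arrestin peptide control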). The conditions noted are these: FITC arrestin peptide, at 10 µM, stronger effect = higher value, AP2 beta2 appendage fragment, R879A mutant.
The nature of assay [11]: cytosolic pH regulators acting via V-ATPase – S. cerevisiae, pHLuorin, HTS validation (AID 504600; in the data active means response above about 15%;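 further: plate controls were DMSO for no effect and reference compound for full effect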). The conditions noted are these: V-ATPase proton transport, at 10 µM, stronger effect = higher value.
Assay [12] has as its system anti-desmoglein-3 scFv antibody binding to human DSG3. The experiment in a line: blockers of pathogenic pemphigus antibody–desmoglein-3 binding – biochemical, validation compound set, bead-based, flow cytometry, pilot screen (AID 588368;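 active means binding below the plate cutoff, the plate median minus 3 SD, with a reading above zero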;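 further: signal is the median channel fluorescence of bead-bound GFP antibody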). The note with it: Protein G beads, DSG3-Fc, scFv-GFP binding, at 10 µM, stronger effect = lower value.
Assay [13] in a line: Nile Red efflux blockade in pump-expressing yeast – validation compound set, multiplex, phenotypic, pilot screen (AID 588506;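 active means efflux inhibition above 0.42, the validation set average plus 4 SD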;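 further: Nile Red retained in cells so higher fluorescence means more efflux inhibition; 0 = negative control wells and 1 = enniatin B 25 µM full block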). The note with it: S. cerevisiae pump-expressing triplex, Nile Red efflux flow cytometry; at 10 µM; stronger effect = higher value; the pumps come from Candida albicans.
The target in assay [14] is ATP-binding cassette sub-family B member 6 (Homo sapiens) (UniProt Q9NP58). The experiment in a line: blockers of ABCB6-driven porphyrin uptake – K562-ABCB6 cells, flow cytometry, validation set, pilot screen (AID 588550;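 active means inhibition above the screen-wide mean plus 3 SD, about 51%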;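 further: 0% = DMSO wells and 100% = benzethonium chloride 70 µM positive control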). The conditions noted are these: K562-ABCB6 porphyrin accumulation, 1 h, at 10 µM, stronger effect = higher value.
ATP-binding cassette sub-family B member 6 (Homo sapiens), sequence (Q9NP58 whole entry, looked up): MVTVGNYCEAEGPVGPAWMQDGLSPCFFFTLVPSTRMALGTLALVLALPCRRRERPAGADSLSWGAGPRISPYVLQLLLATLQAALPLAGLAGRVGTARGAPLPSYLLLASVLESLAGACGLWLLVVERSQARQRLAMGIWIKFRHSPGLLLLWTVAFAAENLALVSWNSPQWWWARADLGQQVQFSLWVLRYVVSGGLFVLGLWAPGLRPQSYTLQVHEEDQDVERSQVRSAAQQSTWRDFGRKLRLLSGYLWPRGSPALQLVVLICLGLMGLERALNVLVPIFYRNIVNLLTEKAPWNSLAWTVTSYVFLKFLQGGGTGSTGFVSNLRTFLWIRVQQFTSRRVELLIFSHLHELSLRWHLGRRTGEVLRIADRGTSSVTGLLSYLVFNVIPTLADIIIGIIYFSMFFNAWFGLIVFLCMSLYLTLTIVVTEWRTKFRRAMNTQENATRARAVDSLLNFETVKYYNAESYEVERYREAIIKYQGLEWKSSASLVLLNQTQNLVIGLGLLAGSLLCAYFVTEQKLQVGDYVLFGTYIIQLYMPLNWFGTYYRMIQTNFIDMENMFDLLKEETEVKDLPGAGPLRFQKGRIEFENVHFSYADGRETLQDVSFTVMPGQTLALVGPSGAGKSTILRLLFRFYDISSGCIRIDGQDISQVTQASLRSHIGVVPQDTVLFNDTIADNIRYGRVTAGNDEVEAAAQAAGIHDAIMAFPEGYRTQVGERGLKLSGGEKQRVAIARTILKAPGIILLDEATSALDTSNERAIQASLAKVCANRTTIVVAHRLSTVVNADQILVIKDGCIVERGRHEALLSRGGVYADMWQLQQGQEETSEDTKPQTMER
Assay [15] in a line: AML differentiation inducers, ER-HoxA9 marrow cells – cell-based, GFP/MAC1 double positive, flow cytometry, validation set, primary screen (AID 588685;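 active means differentiation response of at least 50%, scaled between solvent and reference control, from cells with both markers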;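 further: compound exposure lasts four days before antibody staining and flow analysis; 0% = DMSO wells and 100% = 5 µM fulvestrant positive control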). The note with it: stronger effect = higher value, normalized: vehicle 0, fulvestrant 100.
The nature of assay [16]: TOR pathway GLN3 branch reporter MEP2-GFP changes – S. cerevisiae, multiplex flow cytometry, primary screen (AID 1867;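 active means GFP response, as percent of the DMSO control, above the screen-wide mean plus 3 SD, about 139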;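 further: median GFP channel fluorescence of barcode-gated MEP2-GFP cells measured by flow cytometry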). The note with it: S. cerevisiae MEP2-GFP strain, 3 h, at 10 µM, stronger effect = higher value, 100% means same as DMSO wells.

Beta-adrenergic receptor kinase 1 (Homo sapiens), sequence (P25098 whole entry, looked up): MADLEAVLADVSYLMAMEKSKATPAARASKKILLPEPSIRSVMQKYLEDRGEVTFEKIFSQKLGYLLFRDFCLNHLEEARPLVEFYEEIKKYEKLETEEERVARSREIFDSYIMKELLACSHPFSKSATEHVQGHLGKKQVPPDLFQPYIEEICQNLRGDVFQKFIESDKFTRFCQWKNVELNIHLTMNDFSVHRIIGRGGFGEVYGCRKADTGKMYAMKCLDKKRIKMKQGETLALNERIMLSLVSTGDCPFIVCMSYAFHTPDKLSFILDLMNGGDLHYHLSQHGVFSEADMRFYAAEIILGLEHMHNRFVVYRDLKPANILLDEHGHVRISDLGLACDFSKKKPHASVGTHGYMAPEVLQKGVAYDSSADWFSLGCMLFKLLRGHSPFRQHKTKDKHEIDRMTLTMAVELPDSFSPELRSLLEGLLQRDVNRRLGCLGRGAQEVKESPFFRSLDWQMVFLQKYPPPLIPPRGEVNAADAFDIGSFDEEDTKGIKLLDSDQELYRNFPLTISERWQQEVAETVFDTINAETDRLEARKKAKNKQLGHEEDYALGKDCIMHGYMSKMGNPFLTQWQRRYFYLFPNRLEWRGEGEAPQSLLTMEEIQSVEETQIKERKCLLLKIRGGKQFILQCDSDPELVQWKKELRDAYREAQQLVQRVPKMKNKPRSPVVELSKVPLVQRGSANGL
Beta-2 adrenergic receptor (Homo sapiens), sequence (P07550 whole entry, looked up): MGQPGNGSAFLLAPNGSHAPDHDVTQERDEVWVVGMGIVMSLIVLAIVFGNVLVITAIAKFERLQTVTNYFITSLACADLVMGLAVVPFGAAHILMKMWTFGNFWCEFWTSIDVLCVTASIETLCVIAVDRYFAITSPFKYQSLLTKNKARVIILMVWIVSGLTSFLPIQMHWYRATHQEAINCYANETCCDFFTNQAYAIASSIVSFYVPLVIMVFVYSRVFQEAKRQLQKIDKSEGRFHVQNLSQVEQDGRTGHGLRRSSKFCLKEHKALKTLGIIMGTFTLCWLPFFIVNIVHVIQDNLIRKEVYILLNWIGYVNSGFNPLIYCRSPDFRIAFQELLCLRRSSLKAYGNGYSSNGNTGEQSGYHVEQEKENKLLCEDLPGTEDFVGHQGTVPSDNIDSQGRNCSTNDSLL
AP-2 complex subunit beta (Homo sapiens), sequence (P63010 whole entry, looked up, the tested form may be a part, one chain of several): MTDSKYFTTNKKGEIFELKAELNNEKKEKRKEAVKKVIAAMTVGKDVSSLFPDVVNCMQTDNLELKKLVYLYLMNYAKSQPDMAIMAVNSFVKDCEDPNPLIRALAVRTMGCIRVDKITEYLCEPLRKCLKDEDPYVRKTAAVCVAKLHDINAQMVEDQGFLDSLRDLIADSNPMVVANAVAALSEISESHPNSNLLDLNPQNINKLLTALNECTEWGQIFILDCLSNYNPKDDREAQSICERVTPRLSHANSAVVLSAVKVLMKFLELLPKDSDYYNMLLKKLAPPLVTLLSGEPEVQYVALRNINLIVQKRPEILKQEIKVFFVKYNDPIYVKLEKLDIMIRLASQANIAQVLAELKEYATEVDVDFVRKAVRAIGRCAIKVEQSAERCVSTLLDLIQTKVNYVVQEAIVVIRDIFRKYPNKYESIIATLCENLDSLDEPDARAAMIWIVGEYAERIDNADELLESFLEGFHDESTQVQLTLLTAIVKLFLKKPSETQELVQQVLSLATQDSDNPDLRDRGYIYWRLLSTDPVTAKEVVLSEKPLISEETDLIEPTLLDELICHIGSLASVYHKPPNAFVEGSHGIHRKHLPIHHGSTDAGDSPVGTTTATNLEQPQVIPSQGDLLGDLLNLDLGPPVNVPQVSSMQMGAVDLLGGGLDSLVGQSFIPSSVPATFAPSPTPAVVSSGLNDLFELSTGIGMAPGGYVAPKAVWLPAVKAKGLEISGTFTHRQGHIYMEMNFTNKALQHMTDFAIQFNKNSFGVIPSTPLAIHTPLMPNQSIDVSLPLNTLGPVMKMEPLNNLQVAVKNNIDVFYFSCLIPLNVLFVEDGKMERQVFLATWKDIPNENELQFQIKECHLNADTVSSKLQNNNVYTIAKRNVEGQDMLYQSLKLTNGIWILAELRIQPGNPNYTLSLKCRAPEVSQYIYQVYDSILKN

As to `c1ccc2c(c1)CCCC2C1=NCCN1` (stereo not drawn), the percent of DMSO control GFP in assay [1] was 98.2% (inactive). The percent response of DMSO control in [2] was 102% (inactive). Further, in assay [3], the GFP response vs DMSO is 108% (inactive). In assay [4], the GFP response, % of DMSO is 110% (inactive). The molecule also returned a double positive events in assay [5] of 69.5%. In addition, in assay [5], the vesicle binding response was 263% (inactive). The inhibition in assay [6] is -15.6% (inactive); in assay [10], -7.04% (inactive); in assay [14] it was 19% (inactive). Besides, the superoxide response (% of plate) in [7] is 82.6% (inactive). Besides, the aptamer binding inhibition in assay [8] is -1% (inactive). Besides, the response in [9] is -24.5% (inactive); in assay [11], 1.56% (inactive). Moreover, the binding (% of control) in assay [12] was 101% (inactive). Moreover, in assay [13], the efflux inhibition (fraction of control) is -0.04 (inactive). Further, the differentiation response in assay [15] was 8.8% (inactive).

Consider `O=C(CCCCCCCC(=O)c1ccccc1)c1ccccc1`, for which the percent of DMSO control GFP in [1] was 98.2% (inactive). For the same molecule, the percent response of DMSO control in [2] was 98.6% (inactive). Moreover, in assay [3], the GFP response vs DMSO was 105% (inactive). In assay [4], the GFP response, % of DMSO is 96.9% (inactive). This molecule also registered a double positive events in assay [5] of 62.1%. Also, in assay [5], the vesicle binding response was 189% (inactive). Besides, the inhibition was -5.89% (inactive) in assay [6], -3.86% (inactive) in assay [10] and 7% (inactive) in assay [14]. In addition, the superoxide response (% of plate) in [7] is 95.3% (inactive). In [8], the aptamer binding inhibition is 7% (inactive). For the same molecule, the figures for the response in [9] and in [11] were 9.71% (inactive) and -4.73% (inactive), respectively. Also, the binding (% of control) in assay [12] is 98.9% (inactive). In addition, the efflux inhibition (fraction of control) in assay [13] was -0.13 (inactive). In addition, the differentiation response in [15] was 5.6% (inactive).

Regarding `COCCc1ccc(OCC(O)CNC(C)C)cc1` (stereo not drawn), the percent of DMSO control GFP in assay [1] is 103% (inactive). The percent response of DMSO control in assay [2] was 98.9% (inactive). Moreover, the GFP response vs DMSO in assay [3] was 87.4% (inactive). In assay [4], the GFP response, % of DMSO was 97.6% (inactive). In addition, the double positive events in assay [5] was 68.1%. Further, the vesicle binding response in assay [5] was 212% (inactive). The figures for the inhibition in assay [6], in [10] and in [14] were 7.85% (inactive), -6% (inactive) and 7% (inactive), respectively. Also, the aptamer binding inhibition in assay [8] is -2% (inactive). For the same molecule, in assay [11], the response is 1.04% (inactive). Besides, the binding (% of control) in [12] was 105% (inactive). Besides, in assay [13], the efflux inhibition (fraction of control) was 0.21 (inactive). Also, the differentiation response in [15] was 5.13% (inactive).

In the case of `O=c1c2ccccc2nnn1Cc1cccc2ccccc12`, the percent of DMSO control GFP in assay [1] is 89.1% (inactive). The GFP response vs DMSO in assay [16] was 105% (inactive); in [3], 78.7% (inactive). In addition, the percent response of DMSO control in assay [2] was 103% (inactive). For the same molecule, the double positive events in assay [5] came out at 61%. Also, the vesicle binding response in [5] was 217% (inactive). For the same molecule, the inhibition in assay [6] was -13.9% (inactive); in [10], -7.09% (inactive); in assay [14], 13% (inactive). Also, the superoxide response (% of plate) in assay [7] is 103% (inactive). For the same molecule, the aptamer binding inhibition in [8] was 1% (inactive). Also, the response in [9] is -3.06% (inactive); in assay [11] it was 3.28% (inactive). For the same molecule, the binding (% of control) in assay [12] is 99% (inactive). Further, the efflux inhibition (fraction of control) in assay [13] is -0.2 (inactive). In assay [15], the differentiation response was -0.82% (inactive).

`COC(=O)c1ccc(CC(=O)c2ccc(O)cc2O)o1`: in assay [1], the percent of DMSO control GFP is 93.5% (inactive). The results for the GFP response vs DMSO in assay [16] and in [3] were 119% (inactive) and 79.8% (inactive), respectively. Also, the percent response of DMSO control in assay [2] is 91.3% (inactive). This molecule returned a double positive events in assay [5] of 72.3%. Further, in assay [5], the vesicle binding response was 248% (inactive). In addition, the inhibition in assay [6] is -32.3% (inactive); in assay [10] it was 5.21% (inactive); in [14], -45% (inactive). The superoxide response (% of plate) in assay [7] was 93.2% (inactive). Besides, the aptamer binding inhibition in [8] was 4% (inactive). In addition, the response is 7.39% (inactive) in assay [9] and 18.1% (active) in assay [11]. Further, in assay [12], the binding (% of control) is 109% (inactive). In [13], the efflux inhibition (fraction of control) was -0.24 (inactive). The differentiation response in assay [15] was 4.91% (inactive).
